Assay outcomes: PubChem BioAssay, The Scripps Research Institute Molecular Screening Center
TEAD-YAP inh = TEAD-YAP interaction inhibition; HEK-TIYL cells, TEAD-Gal4/YAP UAS-luciferase luminescence; inhibition, % at 9.12 µM; 640,000 tested, 1.4% active; AID 1259422; in the data active means inhibition above about 32%
FBW7 act = activators of human E3 ligase FBW7; 650,000 tested, 0.13% active; Q969H0; AID 1259310; AlphaScreen FBW7–phospho-cyclin E peptide binding, activator screen; normalized activity (activation), % at 26.1 µM; in the data active means normalized activity above about 1.9%;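 further: purified mutant Fbw7 with reduced substrate affinity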
GPR151 ag = activators of human GPR151; activation, % at 11.2 µM; 650,000 tested, 1% active; PathHunter beta-arrestin GPR151 cells, luminescence; Q8TDV0; in the data active means activation above about 4.9%
Target sequence (Q8TDV0 whole entry, looked up): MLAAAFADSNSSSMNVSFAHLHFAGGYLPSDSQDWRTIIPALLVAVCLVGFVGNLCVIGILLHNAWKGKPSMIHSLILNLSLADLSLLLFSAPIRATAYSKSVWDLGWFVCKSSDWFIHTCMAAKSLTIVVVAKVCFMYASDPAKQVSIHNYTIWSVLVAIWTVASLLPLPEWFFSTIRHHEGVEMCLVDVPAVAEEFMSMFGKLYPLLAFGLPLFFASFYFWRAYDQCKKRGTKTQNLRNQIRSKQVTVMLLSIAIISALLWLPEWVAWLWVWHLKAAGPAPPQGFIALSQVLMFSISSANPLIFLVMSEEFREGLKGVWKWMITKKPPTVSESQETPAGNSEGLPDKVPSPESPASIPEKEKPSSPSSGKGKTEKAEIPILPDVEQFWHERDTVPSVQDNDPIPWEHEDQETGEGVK
MITF inh = human MITF inhibition, primary screen; O75030; AlphaScreen MITF homodimerization, bead proximity signal; inhibition, % at 2.6 µM; 650,000 tested, 0.91% active; AID 1259374; in the data active means inhibition above about 50%
A number is an active result; . = inactive. Compounds with a hit are over-represented: about 3.4% of the library has one in this group of screens.

SMILES | TEAD-YAP inh | FBW7 act | GPR151 ag | MITF inh
CCN(CC)C(=O)CSc1nc2c(sc(=S)n2-c2ccc(C)c(C)c2)c(=O)n1-c1ccccc1OC | . | . | . | .
O=[N+]([O-])c1cccc([N+](=O)[O-])c1N1CCN(Cc2ccccc2)CC1 | . | . | . | .
CCOc1ccc(S(=O)(=O)Nc2ccccc2Br)c2cccnc12 | . | . | . | .
COc1cccc(NC(=O)N2CCC3(CC2)NCCc2c3[nH]c3ccc(Cl)cc23)c1 | 48 | . | . | .
CCOc1ccc(/C=C/C(=O)N2CCCCC2)cc1OC | . | . | . | .
Cc1ccc(NC(=O)c2ccccc2)s1 | 57 | . | . | .
CCc1c(C)sc2ncn(C3CCN(C(=O)Cc4ccsc4)CC3)c(=O)c12 | 45 | . | . | .
Cc1ncn(-c2ccc(Nc3ncc4cccc(-c5cccnc5)c4n3)cc2)n1 | 46 | . | . | .
Cc1ccc(-c2cc(C(=O)N/N=C/c3cccc(O)c3)[nH]n2)cc1 | 35 | . | . | .
CCSCCOC(=O)C1=C(C)NC2=C(C(=O)C(C(=O)OC)C(C)C2)C1c1c(F)cccc1Cl (stereo not given) | . | 1.9 | . | .
Cc1csc(NC(=O)c2sc3nc(C)c4c(c3c2N)CCCC4)n1 | 94 | . | . | .
COc1ccc(Nc2nccc(-c3cncc(N4CCOCC4)c3)n2)cc1 | 61.1 | . | . | .
C#CCOc1ccc(/C=C2/C(=O)ON=C2C)cc1 | . | . | . | 58
COC(=O)C1CC(=O)N(C)C12CCN(Cc1ccc3nsnc3c1)CC2 (stereo not given) | . | . | . | .
CCC(C(=O)N1CCCC1)c1ccccc1 (stereo not given) | . | . | . | .
CCN1/C(=C/c2ccc3ccccc3[n+]2CC)Sc2ccc(I)cc21 | 68 | . | . | .
NC(=O)c1c(NC(=O)CSc2nnc3c(n2)[nH]c2ccccc23)sc2c1CCCC2 | . | . | . | .
Oc1cccc(-c2nc3ccccc3[nH]2)c1 | 47 | . | . | .
Cc1c(C(=O)Nc2ccc(C(F)(F)F)cc2)sc2ncn(CC(=O)N3CCC(C)CC3)c(=O)c12 | . | . | . | .
Cc1ccc(NC(=O)CCCCCC2NC(=O)NC2C)cc1 (stereo not given) | . | . | . | 99
Cc1cccc(NC(=O)c2c(Cl)nc(Cl)c(Cl)c2Cl)c1C | 36 | . | . | .
O=C(N/N=C/c1ccc(O)cc1O)c1ccc(Br)cc1 | 42 | . | . | .
Cc1ccc(CCNC(=O)c2cc3c(s2)CS(=O)(=O)C3)cc1 | . | . | . | .
O=C(CSc1cc(N2CCOCC2)ncn1)c1cccs1 | 73 | . | . | .
COc1ccc(C(=O)N2CCN(Cc3ccc4c(c3)OCO4)CC2)cc1[N+](=O)[O-] | 45 | . | . | .
SMILES | TEAD-YAP inh | FBW7 act | GPR151 ag | MITF inh
CCOc1ccc(N(/C=C2\Sc3ccccc3C2=O)C(=O)c2cccc(Cl)c2)cc1 | 45 | . | . | .
COc1ccc(-c2cnc3ccc(NCc4ccc5c(c4)OCO5)nn23)c(OC)c1 | . | . | . | .
Cc1c(CN2CCC3(CC2)NC(=O)c2ccccc2O3)cnn1C | . | . | . | .
COCCN1C(=O)N(c2ccc(OC)cc2)C(=O)C1CC(=O)Nc1ccc(F)cc1 (stereo not given) | . | . | . | .
COc1ccc(C(=O)c2sc3nc4c(cc3c2N)C(=O)CCC4)cc1 | . | . | . | .
CCOC(=O)CSc1ncnc2scc(-c3ccc(F)cc3)c12 | . | 2.4 | . | .
COc1cccc(N2C(=O)/C(=C/C=C/c3ccco3)C(=O)NC2=S)c1 | . | . | . | 57
COc1cc(/C=C2/C(=O)NN(c3cccc(C)c3)C2=O)cc([N+](=O)[O-])c1O | . | . | . | .
O=C(CCc1nnc(-c2ccsc2)o1)N1CCCCC1c1nc2ccc(F)cc2[nH]1 (stereo not given) | . | . | . | .
O=C(NCCCN1CCOCC1)C1CCN(c2nc3ccccc3n3cccc23)CC1 | . | . | . | .
CC(C)(C)c1ccc(-c2nc(-c3ccccc3)no2)cc1 | 77 | . | . | .
CCOC(=O)c1cccc(NC(=O)C(CCSC)NC(=O)C2CCC(C)CC2)c1 (stereo not given) | . | . | . | .
O=CN1CCN(C(=O)COc2ccc(Br)cc2)CC1 | . | . | . | .
COCc1ccc(CN2CCCC(c3[nH]ncc3-c3cc(F)ccc3F)C2)o1 (stereo not given) | . | . | . | .
CC1C(=O)Nc2ccc(S(=O)(=O)N3CCN(C4CCCC4)CC3)cc2NC1=O (stereo not given) | . | . | . | .
COc1ccc(C(=O)Nc2noc3ccccc23)cc1 | 86 | . | . | .
Cc1ccc(N2C(=O)c3cc(N4CCN(c5ccccc5Cl)CC4)c([N+](=O)[O-])cc3C2=O)cc1 | . | . | . | .
COc1ccc(-c2csc3ncnc(NCCO)c23)cc1 | 38 | . | . | .
Cc1csc(C(=O)O)c1NC(=O)c1ccc(F)cc1 | . | . | . | .
c1cncc(CNc2nc(Nc3cnccn3)nc3c2ncn3-c2ccsc2)c1 | 59 | . | . | .
COc1ccc2cc3c(N)nn(C(=O)c4cc(OC)c(OC)c(OC)c4)c3nc2c1 | 51 | . | . | .
O=C1CCCN1CCCNc1nc(Nc2ccncc2)nc2c1ncn2-c1ccsc1 | 60 | . | . | .
Fc1ccccc1-c1nc(Nc2ccc(Cl)c(Cl)c2)c2ccccc2n1 | . | . | . | .
COc1ccc(/C(C)=N\NC(=O)c2cc(-c3c(C)nn(-c4ccccc4)c3C)n[nH]2)cc1 | 44 | . | . | .
O=c1cc(Nc2ccc3c(c2)OCCO3)[nH]c(=O)n1C1CCCCC1 | 58 | . | . | .
SMILES | TEAD-YAP inh | FBW7 act | GPR151 ag | MITF inh
O=C(Nc1ccc(F)cc1)c1ccc(F)c([N+](=O)[O-])c1 | 59 | . | . | .
COc1ccccc1N1CCN(C(=O)Nc2ccc(F)cc2)CC1=O | . | . | . | .
COc1ccc(CCNC(=O)c2ccc3c(c2)CC(c2nc4ccc(-c5ccnc(N)n5)cc4[nH]2)CO3)cc1 (stereo not given) | 41.1 | 5.8 | . | .
Nc1ccc(O)c(-c2nc3cc(Cl)ccc3o2)c1 | . | . | . | .
CS(=O)(=O)N(CC(=O)Nc1ccc(Cl)c(Cl)c1)c1ccc2c(c1)OCO2 | . | . | . | .
Nc1ccc(NC(=O)c2nc[nH]c2C(=O)O)cc1 | . | . | . | 86
Cc1onc(-c2ccccc2Cl)c1C(=O)NCCC(C)C | . | . | . | .
COc1cc2c(c(OC)c1OC)-c1c(cc3c(c1OC)OCO3)CC(C)C(C)C2 (stereo not given) | . | . | . | .
N#Cc1ccc(/C=N/NC(=O)c2cc(O)cc(O)c2)cc1 | 33 | . | . | .
O=[N+]([O-])c1ccc(N2CCN(c3ccc([N+](=O)[O-])c4cccnc34)CC2)cc1 | . | 2.3 | . | .
Clc1ccc(CSc2nn3cnnc3s2)cc1 | 53 | . | . | .
O=C(Nc1cccc(O)c1)c1ccc(N2C(=O)c3cccc([N+](=O)[O-])c3C2=O)cc1 | 34.2 | . | . | .
COC(=O)/C=C\C(=O)Nc1ccc(Br)c(C)c1 | 47.2 | . | . | .
Cc1ccc(S(=O)(=O)N/N=C/c2ccc(Cl)c([N+](=O)[O-])c2)cc1 | . | . | . | .
O=[N+]([O-])c1cc2c(cc1/C=N/N1CCOCC1)OCO2 | . | . | . | .
CCc1ccc(/C=N/NC(=O)c2ccoc2C)cc1 | . | . | . | .
COc1ccc(NC(=O)C/C(C)=N\NC(=O)C(=O)Nc2cccc(Cl)c2C)cc1 | . | . | . | .
COc1ccc(-n2ncc3c(Nc4cc(C)ccc4C)ncnc32)cc1 | 40.0 | . | . | .
